Measured values published in PubChem BioAssay (NCATS).
Records with an inconclusive call do not appear. The source made the active and inactive calls. Unless noted, calls follow the shape of the dose curve; as a rule, active = well fitted curve in the direction sought with a large enough effect; inconclusive = small, poorly fitted or top-dose-only effect, or another doubt; inactive = no such curve, though single readings can be large; an effect the other way counts as inactive or inconclusive.

How the values were obtained:
[1] = tested on: Zika virus NS2B-NS3 protease; assay: Primary screen GU AMC qHTS for Zika virus inhibitors (AID 1347154); conditions: Zika NS2B-NS3 unlinked protease, AMC fluorogenic substrate; series mostly up to 54.1 µM;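 also: 0% = no-inhibitor control and -100% = no-enzyme control; nearly all actives have a fitted effect of over 70% in size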
Method in brief: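 Fluorogenic AMC-substrate cleavage by noncovalent NS2B-NS3 protease complex (25 nM, pH 8.0 Tris buffer with Tween 20) followed for 15 minutes at room temperature (~20% conversion). Percent inhibition from ex340/em450 signal change, fitted by 4-parameter Hill equation.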

[2] = Primary qHTS for small molecule stabilizers of the endoplasmic reticulum resident proteome: Secreted ER Calcium Modulated Protein (SERCaMP) assay (AID 1508630); conditions: SH-SY5Y GLuc-SERCaMP (Gaussia luciferase released on ER calcium loss) secretion, thapsigargin, luminescence; series mostly up to 38.4 µM; also: % is scaled to controls: 0 for no effect and ±100 for the full control effect
Method in brief: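 GLuc-SERCaMP-expressing SH-SY5Y cells, pretreated 16 h with compound, are challenged with thapsigargin to empty ER calcium stores; after 4 h, coelenterazine is added directly to the medium and luminescence is imaged.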

[3] = biological target: Rap guanine nucleotide exchange factor 3 (Homo sapiens) (UniProt O95398); assay: Confirmatory qHTS for antagonist of cAMP-regulated guanine nucleotide exchange factor 3 (EPAC1) (AID 1645880); conditions: EPAC1 Rap1B-BODIPY-GDP exchange, fluorescence; series mostly up to 115 µM; also: nearly all actives have a fitted effect of over 55% in size; also: potency is read from the fitted curve at half-maximal effect
Chain of Rap guanine nucleotide exchange factor 3 (Homo sapiens) (O95398 whole entry, looked up): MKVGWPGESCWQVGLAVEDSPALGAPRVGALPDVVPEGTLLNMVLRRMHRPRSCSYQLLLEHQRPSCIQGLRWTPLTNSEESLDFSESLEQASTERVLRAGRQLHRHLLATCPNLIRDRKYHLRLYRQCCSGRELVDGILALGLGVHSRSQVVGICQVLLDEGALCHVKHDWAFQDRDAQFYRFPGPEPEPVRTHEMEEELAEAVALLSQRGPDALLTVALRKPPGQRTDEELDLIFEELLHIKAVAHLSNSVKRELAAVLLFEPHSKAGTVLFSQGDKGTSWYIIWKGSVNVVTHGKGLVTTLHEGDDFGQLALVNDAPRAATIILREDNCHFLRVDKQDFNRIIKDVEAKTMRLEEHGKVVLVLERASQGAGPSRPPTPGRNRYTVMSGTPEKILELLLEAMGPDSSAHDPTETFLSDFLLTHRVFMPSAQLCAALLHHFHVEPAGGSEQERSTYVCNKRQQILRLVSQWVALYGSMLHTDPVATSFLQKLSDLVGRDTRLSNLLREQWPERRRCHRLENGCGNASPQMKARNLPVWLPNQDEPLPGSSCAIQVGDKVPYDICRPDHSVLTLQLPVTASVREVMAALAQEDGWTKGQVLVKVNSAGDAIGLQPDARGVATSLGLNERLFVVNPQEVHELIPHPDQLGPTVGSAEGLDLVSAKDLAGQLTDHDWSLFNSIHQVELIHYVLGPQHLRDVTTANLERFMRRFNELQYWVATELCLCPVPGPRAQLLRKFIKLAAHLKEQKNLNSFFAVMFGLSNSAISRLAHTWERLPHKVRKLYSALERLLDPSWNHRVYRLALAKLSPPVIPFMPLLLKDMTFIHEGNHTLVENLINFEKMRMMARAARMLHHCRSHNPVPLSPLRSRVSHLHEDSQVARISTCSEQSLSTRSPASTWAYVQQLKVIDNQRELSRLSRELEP
Method in brief: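 Nucleotide exchange uses 100 nM EPAC1, 250 nM RAP1B-BODIPY-GDP and 50 uM GDP, with compounds in a concentration-titration series. After 5 min at room temperature, fluorescence (480 nm ex/540 nm em) is read every 5 min for 30 min. Data are normalized to control ATA and DMSO.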

[4] = biological target: Rap guanine nucleotide exchange factor 3 (Homo sapiens) (UniProt O95398); assay: Confirmatory qHTS for agonist of cAMP-regulated guanine nucleotide exchange factor 3 (EPAC1) (AID 1645881); conditions: EPAC1 Rap1B BODIPY-GDP exchange fluorescence, 100% = cAMP control response; series mostly up to 154 µM;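 also: EPAC1 catalysed release of BODIPY-GDP from Rap1B seen as fluorescence loss; nearly all actives have a fitted effect of over 75% in size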
[5] = biological target: Rap guanine nucleotide exchange factor 4 (Homo sapiens) (UniProt Q8WZA2); assay: Confirmatory qHTS for agonist of cAMP-regulated guanine nucleotide exchange factor 4 (EPAC2) (AID 1645884); conditions: EPAC2 GEF activity, Rap1B-BODIPY-GDP fluorescence, percent relative to cAMP agonist control; series mostly up to 154 µM;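 also: nucleotide exchange releases bodipy-GDP from Rap1 and this lowers its fluorescence; % is scaled to controls: 0 for no effect and ±100 for the full control effect; nearly all actives have a fitted effect of over 65% in size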
Chain of Rap guanine nucleotide exchange factor 4 (Homo sapiens) (Q8WZA2 whole entry, looked up): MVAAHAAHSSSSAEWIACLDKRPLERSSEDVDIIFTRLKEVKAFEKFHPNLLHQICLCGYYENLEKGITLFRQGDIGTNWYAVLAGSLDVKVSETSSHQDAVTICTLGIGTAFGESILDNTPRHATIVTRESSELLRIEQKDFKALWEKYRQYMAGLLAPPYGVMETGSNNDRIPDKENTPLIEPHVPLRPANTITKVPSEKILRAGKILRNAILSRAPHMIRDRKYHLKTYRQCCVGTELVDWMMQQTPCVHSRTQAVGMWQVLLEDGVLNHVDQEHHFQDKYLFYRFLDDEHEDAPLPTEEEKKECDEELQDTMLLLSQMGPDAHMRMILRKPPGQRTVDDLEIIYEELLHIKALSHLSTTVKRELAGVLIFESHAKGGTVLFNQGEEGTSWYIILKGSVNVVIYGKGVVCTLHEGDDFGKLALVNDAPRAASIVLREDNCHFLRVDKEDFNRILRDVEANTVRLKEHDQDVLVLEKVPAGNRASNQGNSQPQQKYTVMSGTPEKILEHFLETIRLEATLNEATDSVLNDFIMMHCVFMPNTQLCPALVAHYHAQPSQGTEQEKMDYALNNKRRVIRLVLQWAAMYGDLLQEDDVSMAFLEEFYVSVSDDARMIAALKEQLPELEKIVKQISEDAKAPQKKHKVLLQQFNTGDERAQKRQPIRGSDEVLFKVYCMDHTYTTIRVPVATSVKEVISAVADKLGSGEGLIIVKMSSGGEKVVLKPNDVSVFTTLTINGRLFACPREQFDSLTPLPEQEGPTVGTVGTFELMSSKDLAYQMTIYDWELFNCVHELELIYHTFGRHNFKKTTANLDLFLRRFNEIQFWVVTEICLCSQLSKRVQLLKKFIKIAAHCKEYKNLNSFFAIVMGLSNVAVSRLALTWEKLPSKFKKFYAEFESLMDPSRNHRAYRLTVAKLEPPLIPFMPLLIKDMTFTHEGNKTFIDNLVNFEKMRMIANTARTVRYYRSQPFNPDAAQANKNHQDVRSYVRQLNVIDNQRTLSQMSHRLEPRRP

[6] = biological target: Cytochrome P450 1A2 (Homo sapiens) (UniProt P05177); assay: p450-cyp1a2 (AID 410; calls by dose curve; also: potency is read from the fitted curve at half-maximal effect); conditions: recombinant CYP1A2, luciferin-ME demethylation, luminescence; series mostly up to 57 µM
Chain of Cytochrome P450 1A2 (Homo sapiens) (P05177 whole entry, looked up): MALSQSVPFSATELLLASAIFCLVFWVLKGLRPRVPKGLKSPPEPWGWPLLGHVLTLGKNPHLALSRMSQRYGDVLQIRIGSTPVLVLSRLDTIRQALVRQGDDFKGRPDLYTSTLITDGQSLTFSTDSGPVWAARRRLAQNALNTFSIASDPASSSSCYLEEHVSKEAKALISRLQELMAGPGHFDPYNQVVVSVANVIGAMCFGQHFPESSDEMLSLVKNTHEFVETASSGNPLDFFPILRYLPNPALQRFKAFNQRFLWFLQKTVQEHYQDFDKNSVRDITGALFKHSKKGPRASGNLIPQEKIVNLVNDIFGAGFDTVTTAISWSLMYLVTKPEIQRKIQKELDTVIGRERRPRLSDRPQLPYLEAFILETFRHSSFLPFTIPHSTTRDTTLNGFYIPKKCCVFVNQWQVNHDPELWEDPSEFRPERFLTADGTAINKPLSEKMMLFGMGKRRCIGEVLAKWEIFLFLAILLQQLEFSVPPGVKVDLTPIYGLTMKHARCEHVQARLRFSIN
Method in brief: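 Human CYP1A2 (20nM) demethylated Luciferin-ME at its Km (100uM) in 100mM KPO4. After 10 min compound preincubation, NADPH regeneration ran the reaction 60 min at room temperature. Luciferin was read by luminescence, normalized to 57 uM furafylline.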

[7] = biological target: Glucocorticoid receptor (Homo sapiens) (UniProt P04150); assay: GR-EFC Redistribution (AID 451; calls by dose curve; also: potency is read from the fitted curve at half-maximal effect); conditions: CHO-K1 GR-EFC translocation, beta-gal luminescence, 2 h
Chain of Glucocorticoid receptor (Homo sapiens) (P04150 whole entry, looked up, the tested form may be a part): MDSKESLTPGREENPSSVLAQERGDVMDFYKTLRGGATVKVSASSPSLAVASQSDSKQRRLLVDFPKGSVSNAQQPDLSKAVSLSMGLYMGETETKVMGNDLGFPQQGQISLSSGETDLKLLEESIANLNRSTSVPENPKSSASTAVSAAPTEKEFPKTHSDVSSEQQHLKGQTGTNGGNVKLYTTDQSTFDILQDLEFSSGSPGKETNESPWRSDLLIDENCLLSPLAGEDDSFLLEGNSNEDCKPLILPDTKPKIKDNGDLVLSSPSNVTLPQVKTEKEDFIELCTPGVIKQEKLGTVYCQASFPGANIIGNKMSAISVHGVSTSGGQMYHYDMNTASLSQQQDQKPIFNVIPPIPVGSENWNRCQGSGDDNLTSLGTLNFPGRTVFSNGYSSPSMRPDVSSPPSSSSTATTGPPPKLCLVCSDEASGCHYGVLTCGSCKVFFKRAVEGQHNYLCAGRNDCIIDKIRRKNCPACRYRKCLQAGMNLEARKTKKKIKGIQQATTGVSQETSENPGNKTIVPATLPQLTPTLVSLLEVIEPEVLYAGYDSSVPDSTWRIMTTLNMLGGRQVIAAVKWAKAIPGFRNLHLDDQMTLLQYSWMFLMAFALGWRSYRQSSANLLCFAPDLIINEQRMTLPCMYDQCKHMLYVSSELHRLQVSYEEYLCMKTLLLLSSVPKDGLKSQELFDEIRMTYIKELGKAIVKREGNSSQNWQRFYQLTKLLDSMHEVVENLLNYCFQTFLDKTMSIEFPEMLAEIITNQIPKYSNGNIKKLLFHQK
Method in brief: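 Translocation of GR-ED fusion to nuclear EA restores b-gal, read by luminescence after 1 h room-temperature detection. Engineered CHO-K1 biosensor cells, 1,000/well, exposed 2 h at 37 C to titrations up to 46 uM final.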

[8] = biological target: Mitogen-activated protein kinase 10 (Mus musculus) (UniProt Q61831); assay: JNK3 AlphaScreen Assay (AID 530; active = well fitted curve in either direction with a large enough effect, not every such curve was filed as active;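 also: kinase came from lysate of stimulated human HepG2 cells; signal reports phosphorylation of biotinylated GST-cJun 1-79 at Ser73 with 10 µM ATP; % is scaled to controls: 0 for no effect and ±100 for the full control effect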); conditions: JNK3 lysate, c-Jun phosphorylation; series mostly up to 57.1 µM
Method in brief: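 Room-temperature AlphaScreen kinase assay; pre-activated HepG2 lysate as JNK3 source, biotin-GST-cJun(1-79) substrate, 10 uM ATP, compound 15 min preincubation.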

[9] = biological target: Cytochrome P450 3A4 (Homo sapiens) (UniProt P08684); assay: qHTS Assay for Activators of Cytochrome P450 3A4 (AID 885); conditions: recombinant CYP3A4, Luciferin-PPXE luminescence, 60 min; series mostly up to 57.1 µM; also: nearly all actives have a fitted effect of over 65% in size
Chain of Cytochrome P450 3A4 (Homo sapiens) (P08684 whole entry, looked up): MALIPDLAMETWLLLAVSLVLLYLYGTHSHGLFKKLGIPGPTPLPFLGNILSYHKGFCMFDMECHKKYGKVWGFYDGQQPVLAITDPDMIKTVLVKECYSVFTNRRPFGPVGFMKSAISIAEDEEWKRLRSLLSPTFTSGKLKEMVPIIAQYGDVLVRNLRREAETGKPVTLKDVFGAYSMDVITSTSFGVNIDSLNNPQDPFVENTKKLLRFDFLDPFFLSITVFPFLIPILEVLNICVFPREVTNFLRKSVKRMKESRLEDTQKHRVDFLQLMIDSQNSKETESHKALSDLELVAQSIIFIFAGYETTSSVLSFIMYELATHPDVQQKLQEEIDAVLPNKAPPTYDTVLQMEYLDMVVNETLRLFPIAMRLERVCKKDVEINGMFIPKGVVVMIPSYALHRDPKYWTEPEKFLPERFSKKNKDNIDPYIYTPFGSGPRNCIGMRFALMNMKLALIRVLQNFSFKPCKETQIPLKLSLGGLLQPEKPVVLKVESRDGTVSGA
Method in brief: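 20nM CYP3A4 + 25uM Luciferin-PPXE (=KM), 200mM KPO4; cpd 10 min RT; NADPH regen, 60 min RT; stop w/ detection buffer, 20 min; luminescence. Normalized to 57 uM ketoconazole.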

[10] = biological target: DNA dC->dU-editing enzyme APOBEC-3G (Homo sapiens) (UniProt Q9HC16); assay: qHTS for inhibitors of Vif-A3G interactions: Validation (AID 588379); conditions: Vif-A3G protein interaction assay; series mostly up to 46.1 µM; also: 0% is about no effect
Chain of DNA dC->dU-editing enzyme APOBEC-3G (Homo sapiens) (Q9HC16 whole entry, looked up): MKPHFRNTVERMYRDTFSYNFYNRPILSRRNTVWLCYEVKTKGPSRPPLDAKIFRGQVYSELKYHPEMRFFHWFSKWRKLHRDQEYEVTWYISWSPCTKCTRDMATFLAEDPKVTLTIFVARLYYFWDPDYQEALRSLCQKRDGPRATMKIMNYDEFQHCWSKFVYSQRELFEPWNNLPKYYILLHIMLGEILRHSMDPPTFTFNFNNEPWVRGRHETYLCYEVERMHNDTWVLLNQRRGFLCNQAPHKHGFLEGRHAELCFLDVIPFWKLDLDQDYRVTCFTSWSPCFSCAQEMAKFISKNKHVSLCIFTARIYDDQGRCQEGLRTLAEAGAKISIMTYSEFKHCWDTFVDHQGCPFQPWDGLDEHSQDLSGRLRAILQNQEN
Method in brief: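 HeLa cells stably expressing Vif and A3G-eYFP, 700 cells/well, incubated overnight at 37 deg C, then exposed to compound overnight at 37 deg C. Inhibition of Vif-mediated degradation read as increased yellow fluorescence (Ex 488/Em 500-530) by laser-scanning cytometry.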

NC(C(=O)O)c1cc(O)c(Cl)c(O)c1 (stereo not given)
inactive: Potency [1] | Potency [2] | Potency [3] | outcome [4] | outcome [5]

C[C@H]1C=C2C=C[C@H](C)[C@H](CC[C@@H]3C[C@@H](O)CC(=O)O3)[C@H]2[C@@H](OC(=O)[C@@H](C)CCO)C1
inactive: Potency [7] > 46 µM | Potency [8] | Potency [9] | Potency [10] | Potency [1] | Potency [2] | outcome [4] | outcome [5]
active: Potency [6] 31.6 µM

CCCCC/C=C\C/C=C\C/C=C\C/C=C\CCCC(=O)O
active: Potency [3] 49.8 µM
inactive: Potency [9] | activity change, negative = inhibition [1] 3.96% [at 6.83 µM] | activity change, negative = inhibition [2] 40.9% [at 3.88 µM] | outcome [4] | outcome [5]
